Laboratory results reported in publication PMC12864922, “TDP-43 directly inhibits mRNA accumulation in neurites through modulation of mRNA stability”.
The full ranking holds about 9,900 sequences; the median of “r (bound/input frequency ratio)” is about 0.7, and the highest 2% start at about 6.5. What follows is part of a selection rich in the highest values, with near analogues and random picks from the rest.

B1: ENSMUSG00000031028.158|Tub (ssRNA)
RNA: GGGAGUUCUACAGUCCGACGAUCGCUUCGAUAUCCGCAUGCUAUGCCAGCAUGCCAUGAUCAGUGAGGGCUGUGUGCCAUGCUUAGGGGGAUGGCGCAGGGUGAGGGGAGCAGAGGAUAUUUUAGGGCCACAAGAGCUCAGAGGUAGCGGACCUCUGUGUGGUUCACCAACAGCAAUGCUGAUCCCUGAGUAUAGGGCACAUGUCUCUUGGUUACCUCACUGGUUAAUGGCAGAGUUGAGAACCUCAAAUUCUUUUGUUCCUACUGUUGCCCAGAAACUAGACUCUCUGACCUGCUAGGGUCUCUCUUGCGGUCGCACUAGUGUGGAAUUCUCGGGUGUCAAGG
B2: ENSMUSG00000031028.505|Tub (ssRNA)
RNA: GGGAGUUCUACAGUCCGACGAUCGCUUCGAUAUCCGCAUGCUACUGGGAAGACAGGAGUCGGAAGCCAAGGUGUGUGGCAACAGUCUGGAAGAGAGCUUUUGGUAAUCAUACCGUCUUCAGUGACAAGGCAACAAUGCUGUAAAGUGGGUUUGUUUGGUUUUGUUUUUUCUUUCUCUUUUAUGGAAAUGGCAGGUCUAUUUGCCUCAAACGUUAUGUAGAAGUAGUUCUAAGUUUAACAAGCAAUAGAGAUGACUGCUUAGCUAGGAUCUGCAGGGAGCUCUGCUCUGCAAGCACAACACCUGCUCUUGCGGUCGCACUAGUGUGGAAUUCUCGGGUGUCAAGG
B3: ENSMUSG00000090935.538|Synj2bp|26:32 (ssRNA)
RNA: GGGAGUUCUACAGUCCGACGAUCGCUUCGAUAUCCGCAUGCUAAAUGGCAAGGAGGAUAAAACACUGUACACACAUGUAUUGUUGAUCUAAAUAAAAAAUAUCAUUGGUAGAAGUUUUACUUUGGUUGAUAAGGAUUCUGAUAACAUUUGGGUCUCCUUAGGAAAGAAACACUUAACUAAAACAUUUAAGUUUUAGGCAAAUACUGUAAUAUUUCACUCUUAGUUAUAUGAAAACUAAAUGAGAUGUUGAGAAUCUAUAUAGAUUAUUCAAAUUUUAUGUUUCUUAUAGACUGACUCAAAUAUCUCUUGCGGUCGCACUAGUGUGGAAUUCUCGGGUGUCAAGG
B4: ENSMUSG00000061578.246|Ksr2 (ssRNA)
RNA: GGGAGUUCUACAGUCCGACGAUCGCUUCGAUAUCCGCAUGCUACAGAACCUUCUCACCCCUUUGCAAAGCUCUUGCCGUCUGCACCCGGGACCCCGGGACCCACACAAGUUGUCCCCAUGUGAACAUCCUGCCUCUCCUGGUGACAUCUGUCUCUGGCUCAGCUUCUCUGCCUCUUACAGACAGUUUCCCUGUACAUUUGCUUAUGGCCCUGGGCUCCAGAGUCGCUGAAGACCACUCUCCACAGCAGCUGUAACCCCAUCUAACAAGCCCUGUUCUGGAUAUAUCUCUGUGGCCAGGGCUGGCUCUUGCGGUCGCACUAGUGUGGAAUUCUCGGGUGUCAAGG

These binders were tested against TDP-43 (Homo sapiens, UniProt Q13148 1-414) (assay: RNA Bind-n-Seq with designed 260-mer pool; 25 mM Tris-HCl, 150 mM KCl, 3 mM MgCl2, BSA (printed 500 mg/mL), 20 units/mL SUPERase IN; pH not stated; 500 nM RNA pool, 1 h, 4 C; TDP-43 5, 50, 500 nM; high values mean tight binding). Conditions: protein: recombinant; tags: SBP (GST cleaved off with PreScission; pGEX-GST-SBP).
Outline: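 In 25 mM Tris-HCl, 150 mM KCl, 3 mM MgCl2, BSA and SUPERase IN, 500 nM of an in vitro-transcribed 260-nt 3′ UTR oligo pool was incubated for 1 h at 4 °C with SBP-tagged TDP-43 (5, 50 or 500 nM) captured on streptavidin beads. RNA remaining after washes was biotin-eluted, reverse transcribed, PCR-amplified and sequenced. Binding, R, is the bound-sample abundance of each oligo, normalized to mapped reads, divided by its abundance in input. Each duplicate used a separate, independent protein batch.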

Chain of TDP-43 (Q13148 whole entry): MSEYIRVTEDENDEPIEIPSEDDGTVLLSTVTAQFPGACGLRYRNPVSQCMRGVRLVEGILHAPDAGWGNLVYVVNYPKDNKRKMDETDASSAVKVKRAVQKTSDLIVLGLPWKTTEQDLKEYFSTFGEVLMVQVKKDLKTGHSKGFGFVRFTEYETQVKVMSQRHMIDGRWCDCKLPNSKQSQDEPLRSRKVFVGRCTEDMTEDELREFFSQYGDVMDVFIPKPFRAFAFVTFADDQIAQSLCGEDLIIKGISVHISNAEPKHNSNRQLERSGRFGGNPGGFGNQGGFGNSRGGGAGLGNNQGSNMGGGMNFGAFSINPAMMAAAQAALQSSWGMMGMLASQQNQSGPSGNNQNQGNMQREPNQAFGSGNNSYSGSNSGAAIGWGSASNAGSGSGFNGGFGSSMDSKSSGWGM

Row | Binder | binding signal
1 | B1 | 0.506 R (bound/input frequency ratio)
2 | B2 | 0.58 R (bound/input frequency ratio)
3 | B3 | 0.0361 R (bound/input frequency ratio)
4 | B4 | 0.544 R (bound/input frequency ratio)
